Whole data set: some 33,000 sequences, median “e-score” near -0.05, cut for the highest 2% near 0.38. Shown is part of a subset that was picked to be rich in the highest values.

The target of this assay is T1, SIX1-Q177R homeodomain (human, UniProt Q15475 108-198, Q177R).
T1 sequence: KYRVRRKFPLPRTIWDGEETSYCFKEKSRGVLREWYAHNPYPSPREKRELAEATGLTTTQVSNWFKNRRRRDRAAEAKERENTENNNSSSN
Description: universal protein binding microarray; Universal all-10-mer PBM (8x60K, AMADID 030236), 300 nM GST-tagged protein, Alexa Fluor 488 anti-GST; buffer, salt, pH and temperature not stated (as in Berger); high values mean tight binding. The conditions noted are these: protein: ivt; tags: N-terminal GST; dsDNA, one strand shown. Summed up: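 Binding of GST-tagged homeodomains is given as 8-mer E-scores from the Universal PBM Analysis Suite. The proteins were produced by in vitro transcription/translation, quantified by anti-GST western blot against a recombinant GST standard curve, and applied in duplicate at 300 nM final concentration to universal 'all 10-mer' protein binding microarrays (8×60K format).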
On to CCTGATAC, for which the binding signal came to 0.202 ± 0.0295 E-score.
Next, CCCCTGCA: 0.17 ± 0.016 E-score.
Next, CTCAGACA: 0.189 ± 0.00366 E-score.
Next, ACCCCTAT: 0.172 ± 0.00706 E-score; CGGTGTGA: 0.434 ± 0.0168 E-score; CACAACAC: 0.38 ± 0.0127 E-score.
CACACTAG: the binding signal was found to be 0.25 ± 0.0068 E-score.
Regarding CCCCGCCC, the binding signal was 0.223 ± 0.0451 E-score.
Next, CATGTGTC: 0.19 ± 0.0338 E-score.
Next, AACACCGA: 0.4686 ± 0.00331 E-score; ACATACAC: 0.421 ± 0.012 E-score; CACCCTCG: 0.349 ± 0.0215 E-score.
AGGTGTTG: the binding signal came to 0.448 ± 0.00602 E-score.
For CTCCCTAA, the binding signal was 0.165 ± 0.0334 E-score.
With GGGGTCGA, the binding signal amounted to 0.298 ± 0.0393 E-score.
CCGTGTTA: the binding signal amounted to 0.4236 ± 0.00253 E-score.
Turning to CCCGTGAC, the binding signal amounted to 0.155 ± 0.00256 E-score.
Next, AACACTCA: 0.3999 ± 0.00301 E-score.
Take TGGGAACA: the binding signal was found to be 0.172 ± 0.0191 E-score.
As for GATCAACA, the binding signal stood at 0.206 ± 0.00474 E-score.
Consider CACTAAGA, for which the binding signal came to 0.17 ± 0.0243 E-score.
As for GACTCCAC, the binding signal came to 0.211 ± 0.00527 E-score.
With CTAACCCC the figure was 0.223 ± 0.0193 E-score.
Regarding ATGGTGTC, the binding signal was found to be 0.486 ± 0.00186 E-score.
For the sequence CCACTCGC, the binding signal worked out at 0.222 ± 0.00987 E-score.
ACCCGTGC: the binding signal was determined as 0.1616 ± 0.000424 E-score.
ACAAGGTC: the binding signal was determined as 0.218 ± 0.0287 E-score.
As to CAAGACAC, the binding signal is 0.4021 ± 0.00161 E-score.
In the case of ACTCTACA, the binding signal stood at 0.296 ± 0.00689 E-score.
Next, CACCGTCA: 0.209 ± 0.0101 E-score.
Consider CCCACCAC, for which the binding signal is 0.158 ± 0.0233 E-score.
Turning to ATACGCCA, the binding signal worked out at 0.151 ± 0.00585 E-score.
Consider CACTAATG, for which the binding signal stood at 0.164 ± 0.0232 E-score.
CGAGTACG: the binding signal was determined as 0.19 ± 0.0193 E-score.
Next, CCCGAGAC: 0.204 ± 0.023 E-score; CGCGTCAG: 0.154 ± 0.00463 E-score; TACCCTGA: 0.185 ± 0.0156 E-score.
With GAAGATAC the figure was 0.16 ± 0.0546 E-score.
With CGGACACC the figure was 0.48 ± 0.00522 E-score; with ATTGGGTG, 0.261 ± 0.0204 E-score.
Take CACGTGGG: the binding signal came out at 0.16 ± 0.0172 E-score.
With CCCGCCGC the figure was 0.184 ± 0.0289 E-score.
With GGCGACAC the figure was 0.44 ± 0.0183 E-score; with GACGACAC, 0.429 ± 0.0137 E-score.
With CGCACCGC the figure was 0.209 ± 0.0348 E-score; with ACCACTAC, 0.178 ± 0.00318 E-score; with GTGAAATA, 0.172 ± 0.00835 E-score.
For CACGTCCC, the binding signal was determined as 0.165 ± 0.0267 E-score.
As to CCAACACG, the binding signal was determined as 0.377 ± 0.0116 E-score.
Turning to AGTTCGAA, the binding signal turned out to be 0.156 ± 0.011 E-score.
As to CACTAACC, the binding signal was 0.17 ± 0.00501 E-score.
For the sequence CCGGAGTA, the binding signal came out at 0.227 ± 0.00414 E-score.
As to CACACTGA, the binding signal was 0.208 ± 0.0349 E-score.
On to CACGCGTG, for which the binding signal came to 0.317 ± 0.0193 E-score.
With ACATCGTG the figure was 0.151 ± 0.0256 E-score; with CACGTCGA, 0.177 ± 0.0103 E-score; with GTCGAGTA, 0.1983 ± 0.00156 E-score.
With AGGGTGCA the figure was 0.265 ± 0.0337 E-score; with TGTTATAA, 0.267 ± 0.015 E-score; with AATACCCT, 0.171 ± 0.00453 E-score.
With ATAGTGTC the figure was 0.3846 ± 0.00175 E-score.
Take CCCCTCAG: the binding signal was found to be 0.251 ± 0.0116 E-score.
For the sequence ACACACCT, the binding signal came out at 0.386 ± 0.00817 E-score.
Next, AAGGTGTA: 0.461 ± 0.0153 E-score.
Regarding CTAGTGTC, the binding signal amounted to 0.4067 ± 0.00058 E-score.
Consider TGATAACA, for which the binding signal came to 0.153 ± 0.0108 E-score.
As for GACTCCTC, the binding signal is 0.166 ± 0.0214 E-score.
Turning to CCGCGTCA, the binding signal was 0.156 ± 0.0229 E-score.
On to ACACTTCC, for which the binding signal was found to be 0.349 ± 0.026 E-score.
On to ACGTGTAT, for which the binding signal came out at 0.321 ± 0.0343 E-score.
Take GAGAATAC: the binding signal was 0.194 ± 0.00365 E-score.
As for AGTGATCC, the binding signal came to 0.184 ± 0.018 E-score.
For the sequence CGTGACTC, the binding signal is 0.207 ± 0.00528 E-score.
Regarding ATACCCTG, the binding signal amounted to 0.31 ± 0.0148 E-score.
With ACCGTGCC, the binding signal was found to be 0.179 ± 0.0325 E-score.
Next, AATTGCAC: 0.151 ± 0.0498 E-score; ACCCCTAG: 0.208 ± 0.00908 E-score.
For the sequence GACAACAC, the binding signal turned out to be 0.386 ± 0.0047 E-score.
Next, ACCAACAC: 0.41011 ± 0.000354 E-score; GGGTTTAA: 0.232 ± 0.0257 E-score.
With CTAGGACA the figure was 0.162 ± 0.0316 E-score; with ACACCCCC, 0.4871 ± 0.00117 E-score; with AACACTCG, 0.337 ± 0.0357 E-score.
For the sequence GCACTATA, the binding signal was found to be 0.191 ± 0.0272 E-score.
As to CACGCTCA, the binding signal was determined as 0.155 ± 0.038 E-score.
Next, GTGCGTGA: 0.163 ± 0.0169 E-score.
On to CACGGCCG, for which the binding signal was 0.188 ± 0.00306 E-score.
With AGTGTTAC the figure was 0.387 ± 0.0129 E-score.
